From PubChem BioAssay AID651814 (National Center for Advancing Translational Sciences (NCATS), 2012)
About 590 (28%) of roughly 2,100 compounds were called active. About 42% were inconclusive and are not listed. The list shows a part of the results. A number with no mark means an inactive call. The call rests on the fitted dose curve; in most records, active means well fitted inhibition curve with a large enough effect; inconclusive means small, poorly fitted or top-dose-only effect; inactive means flat fitted curve, though single readings scatter.
Further: nearly all actives have a fitted effect of over 70% in size.
Potency means the concentration at half of the fitted maximal effect.
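Wherever max response is given: % of control where 0% means no effect; active compounds raise eYFP fluorescence by blocking Vif-driven A3F loss.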

Each molecule was assayed against DNA dC->dU-editing enzyme APOBEC-3F (Homo sapiens) (UniProt Q8IUX4) (assay: qHTS for inhibitors of Vif-A3F interactions: Cherry picks). Details: HeLa A3F-eYFP + Vif (tagged APOBEC3F with the HIV-1 protein that degrades it), eYFP fluorescence, 24 h.
DNA dC->dU-editing enzyme APOBEC-3F (Homo sapiens), sequence (Q8IUX4 whole entry, looked up): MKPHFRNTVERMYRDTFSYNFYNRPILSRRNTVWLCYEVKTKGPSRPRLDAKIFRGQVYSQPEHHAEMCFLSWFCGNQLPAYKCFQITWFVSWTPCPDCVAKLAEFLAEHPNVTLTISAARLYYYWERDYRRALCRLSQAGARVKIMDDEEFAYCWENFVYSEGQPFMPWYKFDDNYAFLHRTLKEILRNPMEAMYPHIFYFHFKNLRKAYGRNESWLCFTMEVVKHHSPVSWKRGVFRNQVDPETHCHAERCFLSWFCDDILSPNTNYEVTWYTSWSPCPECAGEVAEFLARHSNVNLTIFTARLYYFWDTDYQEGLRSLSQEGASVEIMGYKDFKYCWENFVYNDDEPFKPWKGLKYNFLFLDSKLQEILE
How it was run: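 Read-out: yellow fluorescence (ex 488 nm, em 500-530 nm) by laser-scanning cytometer after 24 h compound exposure, several concentrations, at 37 deg C. Cells: HeLa line stably co-expressing Vif and C-terminally eYFP-tagged A3F; MG132 served as positive control.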
With `CCN(CC)c1ccc(N=Cc2c(O)n(Cc3ccccc3)c(=O)[nH]c2=O)cc1` the Potency was 3.26 µM (active). With `CN1C(=O)C(=Cc2ccc(N3CCCCC3)o2)C(=O)N(C)C1=S` the Potency was 5.17 µM (active). Work on `O=C1NC(=O)N(Cc2ccc(F)cc2)C(=O)/C1=C\c1ccoc1` yielded a max response of -24.2%. `CCCCNC(=O)/C(C#N)=c1\s/c(=C\c2ccccc2OC(F)F)c(=O)n1CCCOC` was tested, and the Potency was 16.4 µM (active). `O=C1NC(=O)N(Cc2ccc(F)cc2)C(=O)/C1=C\C=C\c1ccco1` was tested, and the max response was -29.5%. `O=C(Cc1ccccc1)c1ccccn1` was tested, and the Potency was 17.7 µM (active). `CC1=CC(=Cc2sc3ccccc3[n+]2C)C=C(C)O1` was tested, and the Potency was 5.17 µM (active). `COCCNC(=O)c1c(NC(=O)c2ccc(Br)o2)n(Cc2ccccc2)c2nc3ccccc3nc12` was tested, and the max response was -6.71%. For `Cc1cccc(CN2CCCC(C(=O)c3cccc(OC(C)C)c3)C2)n1` (stereo not drawn), the max response was 3.61%. With `O=c1c2ccccc2nc(/C=C/c2ccc([N+](=O)[O-])o2)n1-c1ccc(O)cc1` the Potency was 12.5 µM (active). With `O=c1[nH]c(=O)n(Cc2ccccc2Cl)c(O)c1/C=C1/C=CC=N1` the Potency was 9.2 µM (active). In the case of `O=C1NC(=O)N(c2ccc3c(c2)OCO3)C(=O)/C1=C/c1ccc(N2CCCCC2)o1`, the Potency is reported as 23.1 µM (active). For `CC(C)CCCn1c(O)c(/C=C2/C=CC=N2)c(=O)[nH]c1=O`, the Potency was 18.4 µM (active). `CN1/C(=C\C=C2C(=O)NC(=O)NC2=O)C(C)(C)c2ccccc21` gave a max response of -9.38%. For `CC(C)c1ccc(N2C(=O)NC(=O)/C(=C\C=C\c3ccco3)C2=O)cc1`, the Potency was 17.7 µM (active). For `CN1C(=O)/C(=C/c2ccc(N3CCCCCC3)o2)C(=O)NC1=S`, the Potency was 12.5 µM (active). `Cc1cccc(-n2c(/C=C/c3c(C)[nH]c4ccccc34)nc3ccccc3c2=O)c1` was tested, and the Potency was 20.6 µM (active). For `CN1CCN(c2ccc(/C=C3\C(=O)NC(=S)N(c4cccc(Br)c4)C3=O)o2)CC1`, the Potency was 18.4 µM (active). For `CCN(CC)c1ccc(N=Cc2c(O)n(CCC3=CCCCC3)c(=O)[nH]c2=O)cc1`, the Potency was 3.66 µM (active). With `CN(C)c1ccc(/C=C/C=C2/C(=O)NC(=O)N(c3ccccc3)C2=O)cc1` the Potency was 16.4 µM (active). In the case of `Cc1cc(N2CCCC2)ccc1C=C(C#N)C#N`, the Potency is reported as 7.31 µM (active). `Cc1ccc(N2C(=O)NC(=O)/C(=C\C=C\c3ccco3)C2=O)cc1C` gave a max response of -16.6%. In the case of `Cc1ccc(/C=C2/C(=O)NC(=O)N(CCc3ccc(F)cc3)C2=O)s1`, the max response is reported as -13.3%.
